The full list was thinned out, with hits kept by preference.
Dicer processing – blocks human Dicer maturation of pre-miR-21; cat-ELCCA pre-miR-21 Dicer processing, chemiluminescence; stronger effect = higher value; z-score at 25 µM; 47,000 tested, 6% active; AID 1347074; in the data active means z-score above about 3, passing the limit was not always enough;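 further: plate controls were vehicle for no effect and no enzyme for full effect; higher signal means more uncleaved substrate so more Dicer inhibition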
Numbers without * were called inactive.

SMILES	Dicer processing
COc1ccccc1OCCN1C(=O)C(O)(c2c[nH]c3ccccc23)c2ccccc21 (configuration not stated)	-0.88
Cc1nc(N2CCN(c3ccccn3)CC2)nc2c1C(=O)CC(/C=C/c1ccccc1)C2 (configuration not stated)	-1.19
O=C(Cn1c(NCCO)nc2ccccc21)c1ccco1	-0.78
O=C(CSc1nc(C(F)(F)F)cc(=O)[nH]1)c1ccc(Cl)cc1	-1.17
CC(C)n1c(NCCO)nc2ccccc21	-0.94
COC(=O)c1ccc(C2Oc3ccccc3C3CC(c4cc(OC)ccc4O)=NN32)cc1 (configuration not stated)	2.66
Cn1c2c(c(=O)n(C)c1=O)CN(CCCC(=O)O)CN2	-1.85
COc1ccc(N2C(=O)CC(NCCc3c[nH]c4ccc(Cl)cc34)C2=O)cc1 (configuration not stated)	-0.9
COc1ccccc1Nc1cc(=O)[nH]c(=O)[nH]1	3.58*
N#Cc1c(C(F)(F)F)cc(-c2cccnc2)[nH]c1=O	-0.58
CCCCN1C(=O)C2(/C(=C(/O)c3ccc(C)c(F)c3)C(=O)C(=O)N2CCCOC)c2ccccc21 (configuration not stated)	1.69
O=c1nc(/C=C/c2ccc(O)c(O)c2)oc2ccccc12	3.95*
COc1ccc(Br)c(C(=O)/C(C#N)=C/c2ccc(N(C)C)cc2)c1	6.19*
CCOC(=O)c1c(NC(=O)Nc2ccc(C)cc2)sc2c1CCN(C)C2	2.11
O=C1CNC(=S)N1Cc1ccc(Cl)cc1	-0.06
CCCCc1c(O)nc2sc3ccccc3n2c1=O	0.25
O=c1c(C(c2ccc3c(c2)OCO3)c2c(O)sc3ccccc3c2=O)c(O)sc2ccccc12	-1.58
Cc1csc2sc(-c3ccnc(SCc4ccccc4)n3)c(C)c12	0.18
O=C(Nc1ccc(N2CCOCC2)cc1)c1ncn[nH]1	2.03
CC(C)(C)c1nc2sc3c(c2c(=O)[nH]1)CCCC3	5.34*
O=C(CN1C(=O)c2ccccc2C1=O)Nc1cccc(-n2cccc2)c1	0.78
COc1ccc(N2C(=O)C3C4c5ccccc5C(CO)(c5ccccc54)C3C2=O)cc1 (configuration not stated)	-0.87
O=S(=O)(NCCCCNS(=O)(=O)c1cccc2cccnc12)c1cccc2cccnc12	5.54*
CCCCSc1nnc2c(n1)OC(c1cccn1C)N(C(C)=O)c1ccccc1-2 (configuration not stated)	0.28
C/C(=N\NC(=S)Nc1ccc(C(C)C)cc1)c1ccco1	3*
SMILES	Dicer processing
COc1cccc(-c2nn3c(-c4ccccc4Cl)nnc3s2)c1	-0.38
Cc1cc2n(n1)C(c1cc(Br)ccc1O)Nc1c(C)cccc1-2 (configuration not stated)	8.68
COc1ccc(-c2cc(OC(=O)c3cccs3)c3c(C)oc(C)c3c(=O)c2)cc1	4.31*
CCOC(=O)C1=C(C)NC2=C(C(=O)CC(C)(C)C2)C1c1ccc(SC)cc1 (configuration not stated)	1.14
CCOC(=O)COc1ccc(C)c2c1CCC2	-0.08
O=c1c(-c2cccc(Cl)c2)c(C(F)(F)F)oc2cc(O)ccc12	-1.33
O=c1[nH]nnn1-c1ccc(Cl)cc1	-1.34
O=C(C1CC1)N1c2ccccc2CCc2ccccc21	2.79
CCOc1ccc(Oc2nc(NCC(C)C)nc(N3CCOCC3)n2)nn1	5.85*
COc1cc(CN2CCN(Cc3ccc(OC)cc3OC)CC2)cc(OC)c1	0.79
Cn1c(=O)c2c(ncn2Cc2ccc(Cl)cc2)n(C)c1=O	-0.04
CSc1nnc2c(n1)OC(c1ccc(C(=O)O)cc1)Nc1ccc(Br)cc1-2 (configuration not stated)	0.21
Cc1ccc(-c2nnc(NCc3ccccc3)c3ccccc23)cc1S(=O)(=O)NCc1cccnc1	-1.17
Cc1c(-c2ccccc2)oc2ccccc2c1=O	-0.55
CC(CN(C)Cc1ccccc1)OC(=O)C1COc2ccccc2O1 (configuration not stated)	3.5*
CS(=O)(=O)c1ccc(-c2nnn(CC(=O)O)n2)cc1	-0.14
COC(=O)C1=C(C(=O)c2ccc(C)cc2)C(c2ccccc2OC)n2nnnc2N1 (configuration not stated)	0.5
COc1ccc2[nH]c(C(=O)NCCNc3cccc(C(F)(F)F)n3)cc2c1	-1.07
Cc1noc(/C=C/c2ccc3c(c2)n(C)c(=O)n3C)c1[N+](=O)[O-]	-0.7
O=C(Nc1cccc2cccnc12)c1sc2ccccc2c1Cl	-1.36
CCCC(=O)O[C@@H]1C(=O)c2ccccc2O[C@H]1c1ccccc1	1.42
COc1ccc2[nH]c(C)c(CN(C)C3CCCCC3)c(=O)c2c1	0.5
Nc1nnc(SCC(=O)Nc2ccccc2)s1	6.02
Oc1ccccc1/C=N/NC(=S)Nc1cccc(Cl)c1	12.6*
COc1ccc(COC(=O)C2=C(C)NC3=C(C(=O)CC(C)(C)C3)C2c2ccc(OC)c(O)c2)cc1 (configuration not stated)	1.07
Cc1onc(-c2ccccc2)c1C(=O)Nc1sc2c(c1C#N)CCC(C)C2 (configuration not stated)	4.72*
CCOC(=O)Cc1cnc(NC(=O)CSc2nnc3c(n2)-c2cccc4cccc-3c24)s1	-1.53
CC(C)(C)NC(=S)N/N=C/c1ccccc1SC(C)(C)C	0.21
O=C(NC1CCCC1)NS(=O)(=O)c1ccccc1Cl	3.22*
COCCCn1c2c(c(=O)[nH]c1=O)C(c1ccc(C)cc1)C1=C(N2)c2ccccc2C1=O (configuration not stated)	-2.71

Assay outcomes as filed in PubChem BioAssay.
